Assay results reported in the supplement of paper PMC12669032.
A number with no mark means an inactive call.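 How the source made its calls: active = AUC reduced over 20% with Padj below 0.05 in at least 2 of 3 replicates; inactive = otherwise.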

Experiments:
Experiment in all cases: growth AUC relative to DMSO control (median of replicates) (fraction); higher = more growth (less inhibition), active = hit call of the paper
Settings in all cases: 20 µM; 24 h
Coprococcus comes = tested on: Coprococcus comes
Method in brief: (§1)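 In round-bottom 96-well plates sealed with pierced gas-permeable seals, gut bacterial monocultures in mGAM were grown anaerobically at 37 °C from OD600 0.05 with 20 µM compound (1% DMSO). OD600 readings were taken hourly for 24 h, and the minimum OD was set to 0. Area under the growth curve was then normalised to the plate median of solvent-only wells, or to row and column medians on the industrial chemical plate. The value given is the median of three biological replicates grown on separate days.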

Escherichia coli ED1a = tested on: Escherichia coli ED1a
Method in brief: as §1

Escherichia coli IAI1 = tested on: Escherichia coli IAI1
Method in brief: as §1

Eubacterium rectale = tested on: Eubacterium rectale
Method in brief: as §1

[1] = tested on: Fusobacterium nucleatum subsp. animalis
Method in brief: as §1

Lactobacillus gasseri = tested on: Lactobacillus gasseri
Method in brief: as §1

Lactobacillus paracasei = tested on: Lactobacillus paracasei
Method in brief: as §1

Odoribacter splanchnicus = tested on: Odoribacter splanchnicus
Method in brief: as §1

[2] = tested on: Parabacteroides distasonis
Method in brief: as §1

Parabacteroides merdae = tested on: Parabacteroides merdae
Method in brief: as §1

Roseburia intestinalis = tested on: Roseburia intestinalis
Method in brief: as §1

Streptococcus salivarius = tested on: Streptococcus salivarius
Method in brief: as §1

Row | Compound | growth AUC (Coprococcus comes) | growth AUC (Escherichia coli ED1a) | growth AUC (Escherichia coli IAI1) | growth AUC (Eubacterium rectale) | growth AUC [1] | growth AUC (Lactobacillus gasseri) | growth AUC (Lactobacillus paracasei) | growth AUC (Odoribacter splanchnicus) | growth AUC [2] | growth AUC (Parabacteroides merdae) | growth AUC (Roseburia intestinalis) | growth AUC (Streptococcus salivarius)
1 | CCCOC(=O)c1ccccc1C(=O)OCCC | 1.11 | 1.02 | 1.05 | 1.1 | 1.15 | 0.999 | 1.09 | 0.698 | 0.953 | 0.993 | 1.1 | 1.01
2 | CP(=O)(O)CCC(N)C(=O)[O-].[NH4+] (stereo not given) | 1.06 | 1.02 | 1.02 | 1.08 | 1.17 | 0.944 | 1.08 | 1.02 | 1.1 | 1.03 | 1.06 | 1.01
3 | Cc1ccn2nc(S(=O)(=O)Nc3c(F)cccc3F)nc2n1 | 0.981 | 0.969 | 0.965 | 1.1 | 1.1 | 0.999 | 1.02 | 1.09 | 1.02 | 1 | 0.997 | 0.965
4 | Clc1cc(Cl)nc(-c2ccccc2)n1 | 1.02 | 1.01 | 0.997 | 1.06 | 1.08 | 0.883 | 1 | 1.02 | 0.991 | 0.965 | 0.956 | 0.99
5 | Nc1c([N+](=O)[O-])ccc(Oc2ccccc2)c1Cl | 0.903 | 1.01 | 1.01 | 0.887 | 0.947 | 1.02 | 0.832 | 0.935 | 0.951 | 0.912 | 0.988 | 0.929
6 | COP(=O)(OC)OC1=C(Cl)C2C=CCC12 (stereo not given) | 0.999 | 0.968 | 1.03 | 1.01 | 1.04 | 0.957 | 1.02 | 0.892 | 0.975 | 1.03 | 1.04 | 1.03
7 | CN(C)C(=O)Nc1ccc(Cl)cc1 | 0.985 | 1.01 | 0.97 | 0.996 | 1.02 | 1.05 | 1.03 | 0.963 | 0.938 | 1 | 0.979 | 0.971
8 | OC(Cc1ccccc1Cl)(Cn1[nH]cnc1=S)C1(Cl)CC1 (stereo not given) | 0.932 | 1.02 | 1.04 | 0.897 | 1.02 | 1.01 | 1.04 | 0.825 | 0.916 | 0.894 | 0.978 | 0.959
9 | C#CCOS(=O)OC1CCCCC1Oc1ccc(C(C)(C)C)cc1 (mixture of isomers) | 1.02 | 1.03 | 0.968 | 1 | 1.05 | 0.928 | 0.987 | 0.946 | 0.964 | 0.933 | 0.956 | 1.03
10 | N#CN=C1SCCN1Cc1ccc(Cl)nc1 | 1.04 | 0.966 | 0.996 | 0.979 | 1.11 | 1.03 | 0.963 | 1.02 | 1.03 | 1.01 | 1.01 | 1.01
11 | CC1(C)[C@H](C(=O)O[C@H](C#N)c2cccc(Oc3ccccc3)c2)[C@@H]1C=C(Br)Br | 0.985 | 0.991 | 0.979 | 1.11 | 0.922 | 0.926 | 0.986 | 1.03 | 0.972 | 0.921 | 0.933 | 0.914
12 | CN(C)C(=O)Nc1cccc(OC(=O)NC(C)(C)C)c1 | 0.974 | 0.995 | 0.972 | 1.19 | 1.07 | 0.934 | 0.934 | 0.551 (active) | 1.01 | 0.959 | 1.05 | 0.975
13 | COP(=S)(OC)Oc1ccc(S(=O)(=O)N(C)C)cc1 | 0.984 | 1 | 0.985 | 0.998 | 0.894 | 0.925 | 0.935 | 0.977 | 1.01 | 0.969 | 0.971 | 1.04
14 | O=[N+]([O-])c1ccc2ccc3cccc4ccc1c2c34 | 0.972 | 0.988 | 0.99 | 0.577 (active) | 0.401 (active) | 0.99 | 1.02 | 0.0656 (active) | 0.579 (active) | 0.495 (active) | 1.28 | 1.06
15 | CC(C)C(C(=O)OC(C#N)c1cccc(Oc2ccccc2)c1)c1ccc(OC(F)F)cc1 (stereo not given) | 1.02 | 0.998 | 0.979 | 0.848 | 0.968 | 1.01 | 1.02 | 1.07 | 0.983 | 0.971 | 0.977 | 0.993
16 | CCOP(=S)(OCC)Oc1cnc2ccccc2n1 | 0.989 | 0.977 | 0.977 | 0.91 | 0.995 | 0.966 | 1.01 | 1.01 | 0.589 (active) | 0.947 | 0.99 | 0.954
17 | Nc1ccc(Cl)cc1 | 1.03 | 1.02 | 1 | 1.05 | 1.08 | 0.939 | 0.955 | 1.1 | 1.05 | 1.02 | 0.963 | 1.01
18 | CNC(=O)O/N=C/C(C)(C)S(C)(=O)=O | 0.98 | 1.03 | 1.03 | 0.939 | 0.97 | 1.05 | 1 | 0.964 | 1.04 | 0.977 | 1.02 | 1.04
19 | CC1(C(=O)Nc2ccc(O)c(Cl)c2Cl)CCCCC1 | 0.965 | 1.01 | 0.991 | 0.973 | 0.915 | 1.03 | 0.949 | 0.907 | 1.05 | 0.993 | 0.86 | 0.967
20 | C[C@H]1[C@H](c2ccc(Cl)cc2)SC(=O)N1C(=O)NC1CCCCC1 | 1.03 | 1 | 0.996 | 1.05 | 1.07 | 0.791 | 1.03 | 0.832 | 0.725 | 0.947 | 0.922 | 0.985
21 | CCC(C)(C)c1ccc(O)cc1 | 1.03 | 0.978 | 0.985 | 0.953 | 1 | 0.957 | 0.999 | 1.08 | 1.03 | 1.01 | 0.995 | 0.995
22 | O=S1(=O)OCC2C(CO1)C1(Cl)C(Cl)=C(Cl)C2(Cl)C1(Cl)Cl (stereo not given) | 1.01 | 0.991 | 1 | 1.01 | 0.935 | 0.919 | 1.02 | 1.02 | 1.09 | 0.955 | 0.915 | 0.991
23 | CNC(=O)Oc1cccc(N=CN(C)C)c1.Cl | 1.04 | 1 | 1.05 | 1.04 | 1.07 | 1.02 | 1.04 | 1.02 | 1.03 | 1.02 | 0.992 | 1.02
24 | CC1(C)[C@H](C(=O)O[C@H](C#N)c2cccc(Oc3ccccc3)c2)[C@@H]1/C=C\C(=O)OC(C(F)(F)F)C(F)(F)F | 1.03 | 1.01 | 1.1 | 0.984 | 0.986 | 1.12 | 0.984 | 1.03 | 0.994 | 1.01 | 0.962 | 1.07
25 | Oc1cccc2cccnc12 | 0.928 | 0.987 | 0.982 | 0.904 | 1.04 | 1.08 | 0.942 | 1.02 | 1 | 0.993 | 1 | 0.995
